Laboratory results from PubChem BioAssay (NCATS).
Results filed as inconclusive are left out. A number with no mark means an inactive call. Activity calls are given as the source filed them. Calls come from the whole dose curve; as a rule, active = well fitted curve in the direction sought with a large enough effect; inconclusive = small, poorly fitted or top-dose-only effect, or another doubt; inactive = no such curve, though single readings can be large; an effect the other way counts as inactive or inconclusive.

test: qHTS of pediatric cancer cell lines to identify multiple opportunities for drug repurposing: Primary screen for control Hh wild type fibroblast cells (AID 1347106); conditions: Hh wild-type fibroblast viability, CellTiter-Glo luminescence, 48 h; series mostly up to 46 µM;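 note: a drop in luminescence marks cytotoxicity and a rise apparent proliferation; nearly all actives have a fitted effect of over 55% in size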
How it was run: (§1)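 Viability after 48 h compound treatment at 37C, 500-1,000 cells/well, read as ATP luminescence with CellTiter-Glo. Primary screens used 11-point (MIPE, 0.78 nM-46 µM) or 8-point (NPC, 0.59 nM-46 µM) final concentrations; follow-up screens used 11-point dilutions.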
% is set by controls: 0 for no effect and ±100 for the full control effect.

Structure (SMILES) | outcome | activity change, negative = cytotoxic
Nc1cc(=O)[nH]c(N)n1 | inactive | –
Nc1ccc(S(=O)(=O)Nc2nccs2)cc1 | inactive | –
C[C@H](N)[C@H](O)c1cccc(O)c1 | inactive | –
C[C@@H](O)[C@H](N)C(=O)O | inactive | –
CN1CCOC(c2ccccc2)c2ccccc2C1 (stereo not drawn) | inactive | –
Cc1cc(CC(=O)O)n(C)c1C(=O)c1ccc(Cl)cc1 | inactive | –
NC1CCN(c2cccc(Cl)n2)CC1 | inactive | –
O=Cc1ccccc1C=O | inactive | –
COc1ccccc1O | inactive | –
CC1(C)Oc2ccc(C#N)cc2[C@@H](N2CCCC2=O)[C@@H]1O | inactive | –
CC(C)(C(=O)O)c1ccc(C(O)CCCN2CCC(C(O)(c3ccccc3)c3ccccc3)CC2)cc1 (stereo not drawn) | inactive | –
CCCCCCCCCCCCOS(=O)(=O)O | inactive | –
NCCNCCNCCNCCN | – | -0.844% [at 9.22 µM]
Cc1cc2c(cc1S(N)(=O)=O)S(=O)(=O)CCC2 | inactive | –
CNCC(O)c1ccc(O)c(O)c1 (stereo not drawn) | inactive | –
COc1cc(C)c(Cc2cnc(N)nc2N)cc1OC | inactive | –
C[C@H](NC(CCc1ccccc1)C(=O)O)C(=O)N1CCC[C@H]1C(=O)O (stereo partly drawn) | inactive | –
CCN(CC)CCNC(C(=O)OCCC(C)C)c1ccccc1 (stereo not drawn) | inactive | –
NC(=O)NNc1ccccc1 | inactive | –
Cc1cc2nc3c(=O)[nH]c(=O)nc-3n(C[C@H](O)[C@H](O)[C@H](O)CO)c2cc1C | inactive | –
O=C(O)c1ccccc1-c1ccc(C(F)(F)F)cc1 | inactive | –
CC1=C(CC(=O)O)c2cc(F)ccc2/C1=C\c1ccc(S(C)(=O)=O)cc1 | inactive | –
Cc1ccc(C(C)C)cc2c(C)ccc1-2 | inactive | –
O=C1Nc2ccc(Cl)cc2[C@@](C#CC2CC2)(C(F)(F)F)O1 | inactive | –
O=S(=O)(O)NC1CCCCC1 | inactive | –
CN(N=O)C(=O)N[C@@H]1[C@@H](O)[C@H](O)[C@@H](CO)O[C@@H]1O | inactive | –
C[C@H]1O[C@H](O[C@H]2[C@H](O)[C@@H](O)[C@@H](O[C@H]3[C@H](O)[C@@H](O)[C@H](O)O[C@@H]3CO)O[C@@H]2CO)[C@H](O)[C@@H](O)[C@@H]1N[C@H]1C=C(CO)[C@@H](O)[C@H](O)[C@H]1O | inactive | –
COc1ccc2cc1Oc1cc3c(cc1OC)CC[N+](C)(C)[C@H]3Cc1ccc(cc1)Oc1c(OC)c(OC)cc3c1[C@@H](C2)[N+](C)(C)CC3 | inactive | –
O=C1O[C@H](CO)[C@@H](O)[C@H](O)[C@H]1O | inactive | –
O=C(O)COc1nn(Cc2ccccc2)c2ccccc12 | inactive | –

test: qHTS of pediatric cancer cell lines to identify multiple opportunities for drug repurposing: Primary screen for Rh30 cells (AID 1347107); conditions: Rh30 rhabdomyosarcoma viability, CellTiter-Glo luminescence, 48 h; series mostly up to 46 µM; note: nearly all actives have a fitted effect of over 75% in size
How it was run: as §1

Structure (SMILES) | outcome | activity change, negative = cytotoxic
Nc1cc(=O)[nH]c(N)n1 | inactive | –
Nc1ccc(S(=O)(=O)Nc2nccs2)cc1 | inactive | –
C[C@H](N)[C@H](O)c1cccc(O)c1 | inactive | –
C[C@@H](O)[C@H](N)C(=O)O | inactive | –
CN1CCOC(c2ccccc2)c2ccccc2C1 (stereo not drawn) | inactive | –
CC(=O)NC(Cc1ccccc1)C(=O)O (stereo not drawn) | inactive | –
Cc1cc(CC(=O)O)n(C)c1C(=O)c1ccc(Cl)cc1 | inactive | –
NC1CCN(c2cccc(Cl)n2)CC1 | inactive | –
O=Cc1ccccc1C=O | inactive | –
CC(O)COc1ccccc1 (stereo not drawn) | inactive | –
COc1ccccc1O | inactive | –
CC1(C)Oc2ccc(C#N)cc2[C@@H](N2CCCC2=O)[C@@H]1O | inactive | –
CCN(CC)C(=O)Nc1ccc(OCC(O)CNC(C)(C)C)c(C(C)=O)c1 (stereo not drawn) | inactive | –
CC(C)(C(=O)O)c1ccc(C(O)CCCN2CCC(C(O)(c3ccccc3)c3ccccc3)CC2)cc1 (stereo not drawn) | inactive | –
CCCCCCCCCCCCOS(=O)(=O)O | inactive | –
NCCNCCNCCNCCN | – | 7.05% [at 9.22 µM]
Cc1cc2c(cc1S(N)(=O)=O)S(=O)(=O)CCC2 | inactive | –
NC(=O)c1ncn([C@@H]2O[C@H](CO)[C@@H](O)[C@H]2O)c1N | inactive | –
COc1cc(C)c(Cc2cnc(N)nc2N)cc1OC | inactive | –

Structure (SMILES) | outcome | activity change, negative = cytotoxic
C[C@H](NC(CCc1ccccc1)C(=O)O)C(=O)N1CCC[C@H]1C(=O)O (stereo partly drawn) | inactive | –
CCN(CC)CCNC(C(=O)OCCC(C)C)c1ccccc1 (stereo not drawn) | inactive | –
NC(=O)NNc1ccccc1 | inactive | –
CC[C@H]1CN2CCc3cc(OC)c(OC)cc3[C@@H]2C[C@@H]1C[C@H]1NCCc2cc(OC)c(OC)cc21 | inactive | –
Cc1cc2nc3c(=O)[nH]c(=O)nc-3n(C[C@H](O)[C@H](O)[C@H](O)CO)c2cc1C | inactive | –
O=C(O)c1ccccc1-c1ccc(C(F)(F)F)cc1 | inactive | –
CC1=C(CC(=O)O)c2cc(F)ccc2/C1=C\c1ccc(S(C)(=O)=O)cc1 | inactive | –
Cc1ccc(C(C)C)cc2c(C)ccc1-2 | inactive | –
O=C1Nc2ccc(Cl)cc2[C@@](C#CC2CC2)(C(F)(F)F)O1 | inactive | –
O=S(=O)(O)NC1CCCCC1 | inactive | –
CN(N=O)C(=O)N[C@@H]1[C@@H](O)[C@H](O)[C@@H](CO)O[C@@H]1O | inactive | –
C[C@H]1O[C@H](O[C@H]2[C@H](O)[C@@H](O)[C@@H](O[C@H]3[C@H](O)[C@@H](O)[C@H](O)O[C@@H]3CO)O[C@@H]2CO)[C@H](O)[C@@H](O)[C@@H]1N[C@H]1C=C(CO)[C@@H](O)[C@H](O)[C@H]1O | inactive | –
COc1ccc2cc1Oc1ccc(cc1)C[C@H]1c3c(cc4c(c3Oc3cc5c(cc3OC)CCN(C)[C@@H]5C2)OCO4)CCN1C | inactive | –
COc1ccc2cc1Oc1cc3c(cc1OC)CC[N+](C)(C)[C@H]3Cc1ccc(cc1)Oc1c(OC)c(OC)cc3c1[C@@H](C2)[N+](C)(C)CC3 | inactive | –
O=C1O[C@H](CO)[C@@H](O)[C@H](O)[C@H]1O | inactive | –
Oc1ccc(C(O)CNCCCCCCNCC(O)c2ccc(O)c(O)c2)cc1O (stereo not drawn) | inactive | –
CC1=C(/C=C/C(C)=C/C=C/C(C)=C/C(=O)O)C(C)(C)CCC1 | inactive | –
CC1(C)CO[C@@H](CC(=O)O)CN1 | inactive | –
O=C(O)COc1nn(Cc2ccccc2)c2ccccc12 | inactive | –
